By AC50 is commonly meant the midpoint of the concentration-response curve, whichever way the signal moves.

SMILES strings stand for the structures. Among all 16,000 compounds or so, about 5,700 (36%) were called active. Roughly 24% stayed inconclusive and do not appear here. Calls come from the whole dose curve; as a rule, active = well fitted curve in the direction sought with a large enough effect; inconclusive = small, poorly fitted or top-dose-only effect, or effect the other way; inactive = no such curve, though single readings can be large or run the other way. This is one part of the list.

Data on 64 molecules can be found in PubChem BioAssay AID1851 (National Center for Advancing Translational Sciences (NCATS), 2009).
% is set by controls: 0 for no effect and ±100 for the full control effect.

In the assay the target is Cytochrome P450 1A2 (Homo sapiens) (UniProt P05177). As to the kind of experiment: Cytochrome panel assay with activity outcomes. The following applies: recombinant CYP, pro-luciferin dealkylation, luminescence, p450-cyp1a2; series mostly up to 57.1 µM.
Chain of Cytochrome P450 1A2 (Homo sapiens) (P05177 whole entry, looked up): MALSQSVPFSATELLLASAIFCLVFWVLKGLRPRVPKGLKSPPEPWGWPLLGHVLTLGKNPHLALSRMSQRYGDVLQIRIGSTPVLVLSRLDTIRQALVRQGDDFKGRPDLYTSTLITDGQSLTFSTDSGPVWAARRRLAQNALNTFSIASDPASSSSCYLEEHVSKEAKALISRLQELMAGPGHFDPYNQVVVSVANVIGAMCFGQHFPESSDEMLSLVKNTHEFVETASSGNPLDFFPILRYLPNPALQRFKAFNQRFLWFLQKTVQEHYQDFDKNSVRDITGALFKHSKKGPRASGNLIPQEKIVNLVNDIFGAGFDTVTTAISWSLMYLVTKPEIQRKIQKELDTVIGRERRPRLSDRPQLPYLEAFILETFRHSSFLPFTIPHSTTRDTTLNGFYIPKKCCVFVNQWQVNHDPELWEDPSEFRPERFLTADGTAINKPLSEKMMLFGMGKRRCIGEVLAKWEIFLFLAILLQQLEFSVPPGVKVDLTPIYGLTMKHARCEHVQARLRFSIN
`c1ccc(CSc2nnc(-c3sccc3-n3cccc3)o2)cc1`: the AC50 was 2.82 µM (active). `O=c1c(-c2cccc(F)c2)nc2cncnc2n1C1CC1`: the AC50 was 1.58 µM (active). On the same count and under the same terms, to `CCCn1cnc2c(SCc3ccc(Cl)cc3)nc(N)nc21` belongs 1.26 µM (active); to `COc1ccccc1CNc1nc(-c2cccc(C#N)c2)nc2ccccc12`, 1.26 µM (active); to `COc1cc(N)c(Cl)cc1C(=O)OCCCN1CCCCC1`, “inactive”.

Turning to `CNCCCC1c2ccccc2C=Cc2ccccc21`, the AC50 result was “inactive”.

For the molecule `Cc1cccc(NC(=O)CSc2nc3ccccc3c3nc(CCc4c(C)n[nH]c4C)nn23)c1`, the AC50 result was “inactive”. Still for that read-out and setting: to `CC(C)C[C@H](NC(=O)[C@@H](O)[C@@H](N)Cc1ccccc1)C(=O)O` belongs “inactive”. Take `CS[C@@H](CC(=O)O)C(=O)O`: the activity, negative = inhibition is 6.13% [at 11.4 µM] (inactive). With `O=c1cnc2cnc(N3CCOCC3)nc2n1Cc1cccs1`, the concentration at half-maximal activity (AC50) is 2.51 µM (active). On the same count and under the same terms, to `O=C1C2Sc3[nH]c(=O)sc3C(c3ccccc3)C2C(=O)N1c1ccccc1` (centres undefined) belongs “inactive”; to `COc1ccc(CCNC[C@H](O)c2ccc(O)cc2)cc1OC`, “inactive”. On the same count and under the same terms, then `NC1CCN(c2cccc(Cl)n2)CC1`, with 15.8 µM (active). Regarding `CCOC(=O)N/N=C1/C[C@@H](O)[C@@H](O)[C@@H]2[C@@H]3C(=O)N(Cc4ccccc4)C(=O)[C@H]3CC[C@H]12`, the activity, negative = inhibition is -4.78% [at 11.4 µM] (inactive). Regarding `CC1(C)[C@@H]2CC[C@]1(C)[C@@H](OC(=O)CSC#N)C2`, the activity, negative = inhibition was -18.3% [at 2.29 µM] (inactive).

As for `CCOC(=O)Nc1ccc2c(c1)N(C(=O)CCN1CCOCC1)c1ccccc1S2`, the AC50 result is “inactive”.

As to `COc1ccccc1-c1cc(NCc2cccnc2)ncn1`, the AC50 is 0.316 µM (active). The same measure, in the same setting: then `O=C(c1cc(C(F)(F)F)cc(C(F)(F)F)c1)N1CCC[C@@]2(CCN(c3ncccn3)C2)C1`, with “inactive”; and `O=C(NNC(=O)C1CCN(S(=O)(=O)c2ccc(Cl)cc2)CC1)c1ccc(Cl)cc1`, with “inactive”. Still for that read-out and setting: to `O=C(Nc1cccc2ncccc12)c1ccc(-c2ccc(Br)cc2)o1` belongs 0.501 µM (active); to `CCCCOc1ccc(/C=C/C(=O)NCCc2nc3ccccc3[nH]2)cc1`, “inactive”; to `Cc1oc(-c2ccccc2F)nc1CS(=O)(=O)CC(=O)NCCCN(C)C1CCCCC1`, “inactive”.

With `CCCOc1ccc(C(=O)NC(=S)Nc2nc3ccc(C)cc3s2)cc1`, the AC50 result was “inactive”. `Cc1ccc(NC(=O)C2C3CCCC2C3c2ccccc2)cc1C` (centres undefined): the AC50 entry is “inactive”. The same measure, in the same setting: to `CCN(CC)c1cc(C)c2cc(NC(=O)CNC(C)=O)ccc2n1` belongs “inactive”; to `CC(=O)NS(=O)(=O)c1ccc(NC(=S)NC(=O)c2ccco2)cc1`, “inactive”.

As to `Cc1nc2cnc(Oc3ccccc3)nc2n(C2CC2)c1=O`, the AC50 was 10 µM (active). For the molecule `O=C(N/N=C/c1ccc(O)cc1)c1csc2ccccc12`, the AC50 is 11.2 µM (active). In the case of `CCc1ccc2[nH]c(O)c(N=Nc3nc(-c4ccccc4)cs3)c2c1`, the AC50 is 10 µM (active).

Regarding `COCCn1c(=O)c(-c2ccc(F)cc2)nc2cnc(Oc3ccccc3)nc21`, the AC50 is 0.794 µM (active). As to `O=S(=O)(c1ccccc1)N1CCC2(CCN(c3ncccn3)CC2)CC1`, the AC50 result was “inactive”. Still for that read-out and setting: to `COc1ccccc1CNc1ncncc1-c1ccccc1Cl` belongs 10 µM (active); to `CCn1c(SCc2ccc(C(=O)Nc3nccs3)cc2)nnc1-c1ccc(NC(C)=O)cc1`, 12.6 µM (active); to `COc1ccc(NC(=O)COC(=O)c2c(-c3ccccc3)noc2C)cc1`, 12.6 µM (active). Same read-out and setting: then `CC(C)(C)Nc1nc(N2CCCC2)nc(N2CCCC2)n1`, with 0.631 µM (active).

In the case of `Cc1nc(N2CCOCC2)nc(N2CCN(c3ccccc3)CC2)c1[N+](=O)[O-]`, the AC50 was 7.08 µM (active). Turning to `N[C@@H](C(=O)O)c1ccc(C(=O)O)c(C(=O)O)c1`, the AC50 entry was “inactive”. Still for that read-out and setting: then `Nc1c(N=Nc2cccc(Cl)c2)c(=O)[nH]n1-c1ccccc1`, with 2 µM (active); and `COc1ccc(S(N)(=O)=O)cc1C(=O)NCCCN1CCN(c2cccc(Cl)c2)CC1`, with “inactive”; and `COCCNC(=O)CCn1c(=O)oc2ccccc21`, with “inactive”. Consider `COC(=O)CCCC(=O)O`, for which the activity, negative = inhibition is -7.34% [at 2.29 µM] (inactive). Consider `CC(CC(=O)O)(CC(=O)O)C(=O)O`, for which the activity, negative = inhibition is -5.85% [at 11.4 µM] (inactive). `CC(=O)N1CCc2cc(Br)cc(S(=O)(=O)N3CCN(C(=O)c4ccco4)CC3)c21`: the AC50 entry is “inactive”. Still for that read-out and setting: to `Cc1cc2nnc(SCC(=O)N3CCN(c4ccccc4)CC3)n2c(N)n1` belongs “inactive”. The same measure, in the same setting: then `CCOC(=O)C1C(=O)C=C(c2ccc(C)cc2)CC1c1ccco1` (centres undefined), with 4.47 µM (active). For `O=c1c(-c2ccc(F)cc2)nc2cncnc2n1C1CC1`, the concentration at half-maximal activity (AC50) was 0.158 µM (active). Same read-out and setting: then `Cn1c(=O)c2c(ncn2CCO)n(C)c1=O`, with “inactive”; and `CC(C)(CO)Cc1cc(C(C)(C)C)c(O)c(C(C)(C)C)c1`, with 25.1 µM (active). The same measure, in the same setting: to `COc1ccc(N(CC(=O)NCc2cccc(OC)c2)S(=O)(=O)c2c(C)noc2C)cc1` belongs “inactive”; to `COc1cccc(C2=NOC(C(=O)NCCN3CCOCC3)C2)c1` (centres undefined), “inactive”. On the same count and under the same terms, to `COc1ccc(CNc2ncnc3ccc(-c4cccc(C#N)c4)cc23)c(OC)c1` belongs 3.16 µM (active); to `c1ccc2c(c1)ncn2-c1ccc(-c2ccnc(-c3ccncc3)n2)cc1`, 0.316 µM (active); to `COc1ccc(/C(O)=C2\C(=O)C(=O)N(c3cc(C)on3)C2c2ccc(OC)c(OC)c2)cc1OC` (centres undefined), “inactive”.

As for `COc1ccc(-c2nc3ccccc3c(=O)n2N)cc1`, the AC50 is 25.1 µM (active). Take `COc1ccc(N2C(N)=NC(N)=NC2(C)C)cc1`: the AC50 result was “inactive”. Regarding `CC(C)c1ccc(/C(C(=O)O)=C(\O)C(=O)O)cc1`, the activity, negative = inhibition was -18.6% [at 11.4 µM] (inactive).

For `O=C(CCNS(=O)(=O)c1cccs1)N1CCCCCC1`, the AC50 entry was “inactive”. As for `O=C(CSc1nc2ccccc2s1)c1sc2sc3ccccc3[n+]2c1O`, the AC50 was 5.01 µM (active). Still for that read-out and setting: then `CC(C)CNC(=S)N1CCN(C)CC1`, with “inactive”; and `Cc1ccc(NC(=O)NNS(=O)(=O)c2ccc(Br)cc2)cc1`, with “inactive”. On the same count and under the same terms, to `Cc1ccc(NCCC(=O)c2ccc(Cl)c(Cl)c2)cc1` belongs 1.26 µM (active); to `CCSc1c(C(=O)NC)ccc2c1C(=O)c1ccccc1C2=O`, 0.316 µM (active); to `CN1CCC[C@@H](CC2c3ccccc3Sc3ccccc32)C1`, “inactive”. Same read-out and setting: then `CCCOc1ccc(C2C(=O)N(C3CCCCC3)CC(=O)N2C2CC2)cc1OC` (centres undefined), with “inactive”.
